From PubChem BioAssay (NCATS)
Records with an inconclusive call do not appear. A call without a number means that no potency is given here. A number with no mark means an inactive call. Active and inactive are the calls of the source. Unless noted, calls follow the shape of the dose curve; as a rule, active = well fitted curve in the direction sought with a large enough effect; inconclusive = small, poorly fitted or top-dose-only effect, or another doubt; inactive = no such curve, though single readings can be large; an effect the other way counts as inactive or inconclusive.

Key:
[1] = qHTS assay for small molecule agonists of the antioxidant response element (ARE) signaling pathway measured by Nrf2-dependant transcriptional activity - cell viability counter screen (AID 720653; active = well fitted curve in the direction sought with a large enough effect in the repeat runs; an effect the other way counts as inactive or inconclusive); details: ARE-bla HepG2 viability, CellTiter-Glo ATP luminescence, 16 h; stronger effect = lower value
Method in brief: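 ARE-bla HepG2 cells (2,000/well) rested 5 hrs at 37C/5% CO2, then exposed to compounds in DMSO for 16 hrs. Viability was read in the same wells as intracellular ATP by luminescence, 30 min at room temperature after reagent addition.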

[2] = qHTS assay for cell viability of the p53RE-bla HCT-116 cell line (AID 743292); details: p53RE-bla HCT-116 viability, ATP luminescence, 16 h; series mostly up to 95 µM; also: nearly all actives have a fitted effect of over 55% in size
Method in brief: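 Viability of compound-treated p53RE-bla HCT-116 cells is taken from ATP-dependent luciferase luminescence. Treatment lasts 16 h at 37 C after a 5 h settling period; detection follows 30 min at room temperature.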

[3] = P-glycoprotein substrates identified in KB-8-5-11 adenocarcinoma cell line, qHTS therapeutic library screen (AID 1346987); details: KB-8-5-11 (P-gp overexpressing) viability, CellTiter-Glo, 72 h; series mostly up to 44.5 µM; also: nearly all actives have a fitted effect of over 65% in size; also: potency is read from the fitted curve at half-maximal effect
Method in brief: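 KB-8-5-11: colchicine-selected sub-line of KB-3-1 over-expressing P-gp; assay medium lacked colchicine. 72 h drug exposure at 37 degree C, CellTiter-Glo.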

[4] = NS1 protein of Zika virus - qHTS assay to identify small molecule inhibitors in human HEK 293 cells (AID 1347053); details: HEK293 ZIKV MR766 infection, NS1 TR-FRET, 24 h; series mostly up to 46.1 µM; also: nearly all actives have a fitted effect of over 55% in size; also: potency is read from the fitted curve at half-maximal effect
Method in brief: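 HEK 293 cells pretreated with compound for 1 h, then infected with ZIKV MR766 (MOI 0.5) for 24 h at 37 C. NS1 detected by TR-FRET with two anti-NS1 antibodies; normalized to uninfected (0%) and infected (100%) wells.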

[5] = qHTS of pediatric cancer cell lines to identify multiple opportunities for drug repurposing: Primary screen for SJ-GBM2 cells (AID 1347091); details: SJ-GBM2 viability, CellTiter-Glo luminescence, 48 h; series mostly up to 46 µM
Method in brief: (§1)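 Eight- or eleven-point concentration series, 48 h treatment at 37 degrees C in growth media; readout CellTiter-Glo luminescence. Potency and efficacy were taken from the concentration-response curves.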

[6] = qHTS of pediatric cancer cell lines to identify multiple opportunities for drug repurposing: Primary screen for A673 cells (AID 1347092); details: A673 Ewing sarcoma viability, CellTiter-Glo ATP luminescence, 48 h; series mostly up to 46 µM; also: nearly all actives have a fitted effect of over 45% in size; also: potency is read from the fitted curve at half-maximal effect
Method in brief: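 Cell viability of A673 measured by CellTiter-Glo ATP luminescence after 48 hours compound exposure. Dilution series spanned 0.78 nM to 46 µM (MIPE, 11-point) or 0.59 nM to 46 µM (NPC, 8-point); bortezomib 2.3 uM positive control.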

[7] = qHTS of pediatric cancer cell lines to identify multiple opportunities for drug repurposing: Primary screen for Saos-2 cells (AID 1347097); details: Saos-2 viability, CellTiter-Glo ATP luminescence, 48 h; series mostly up to 46 µM; also: nearly all actives have a fitted effect of over 40% in size; also: potency is read from the fitted curve at half-maximal effect
Method in brief: (§2)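 Plated cells (500-1,000 per well, growth media) were allowed to settle for 5 hours, treated with compound dilutions for 48 hours, then lysed with CellTiter-Glo for 15 min at room temperature before luminescence reading.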

[8] = qHTS of pediatric cancer cell lines to identify multiple opportunities for drug repurposing: Primary screen for NB1643 cells (AID 1347099); details: NB1643 neuroblastoma viability, CellTiter-Glo luminescence, 48 h; series mostly up to 46 µM; also: nearly all actives have a fitted effect of over 50% in size; also: potency is read from the fitted curve at half-maximal effect
Method in brief: as §2

[9] = qHTS assay for small molecule antagonists of the retinoid-related orphan receptor gamma (ROR-gamma) signaling pathway - cell viability counter screen (AID 720652; active = well fitted curve in the direction sought with a large enough effect in the repeat runs; an effect the other way counts as inactive or inconclusive;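 also: CHO reporter cells with doxycycline-induced ROR-gamma expression; compound exposure lasted 16 hr before ATP read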); details: RORgamma reporter cell line viability counter screen; series mostly up to 92.2 µM
Method in brief: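 Counter screen in CHO cells carrying TET-inducible ROR-gamma and an ROR response element-luciferase reporter; cells plated 5 hr, compound pinned, doxycycline added, then 16 hr at 37 C. Viability read as intracellular ATP by CellTiter-Glo luminescence.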

[10] = qHTS Assay for Identifying Gametocytocidal Compounds (AID 743244); also: potency is read from the fitted curve at half-maximal effect; details: P. falciparum 3D7 stage III-V gametocytes, alamarBlue, 72 h; max response: stronger effect = lower value
Method in brief: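 Late gametocytes (III–V), P. falciparum 3D7; 72 h drug, then 24 h alamarBlue; resazurin reduction read by fluorescence.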

[11] = qHTS assay for cell viability of HEK293 cells (AID 743288); details: ATP luminescence (CellTiter-Glo), 18 h, stronger effect = lower value; also: nearly all actives have a fitted effect of over 50% in size
Method in brief: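 Total intracellular ATP, measured with a luciferase-coupled reagent, indicates the number of viable HEK293 cells. Exposure to test chemicals lasts 18 h at 37 C in 1,536-well format at 2,000 cells/well.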

[12] = qHTS of pediatric cancer cell lines to identify multiple opportunities for drug repurposing: Primary screen for SK-N-SH cells (AID 1347098); details: SK-N-SH viability, CellTiter-Glo luminescence, 48 h; series mostly up to 57 µM; also: nearly all actives have a fitted effect of over 65% in size; also: potency is read from the fitted curve at half-maximal effect
Method in brief: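 Cells (500-1,000/well) rested 5 h, then received compounds for 48 h; metabolically active cells were measured by CellTiter-Glo luminescence. Final concentrations spanned up to 46 µM (MIPE, 11-point) or 0.59 nM-46 µM (NPC, 8-point) in primary screens, 11-point in follow-ups.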

[13] = qHTS of pediatric cancer cell lines to identify multiple opportunities for drug repurposing: Primary screen for TC32 cells (AID 1347089); details: TC32 Ewing sarcoma viability, CellTiter-Glo luminescence, 48 h; series mostly up to 45.8 µM; also: nearly all actives have a fitted effect of over 60% in size
Method in brief: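 Luminescent ATP read-out (CellTiter-Glo) of metabolically active TC32 cells after 48 h exposure. Concentration-response curves came from 11-point (MIPE, 0.78 nM–46 µM) or 8-point (NPC, 0.59 nM–46 µM) primary titrations; follow-up used 11 points.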

[14] = qHTS of pediatric cancer cell lines to identify multiple opportunities for drug repurposing: Primary screen for DAOY cells (AID 1347090); details: DAOY medulloblastoma viability, CellTiter-Glo luminescence, 48 h; series mostly up to 46 µM; also: nearly all actives have a fitted effect of over 55% in size
Method in brief: as §1

[15] = qHTS of pediatric cancer cell lines to identify multiple opportunities for drug repurposing: Primary screen for SK-N-MC cells (AID 1347093); details: SK-N-MC viability, CellTiter-Glo luminescence, 48 h; series mostly up to 46 µM
Method in brief: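 Metabolically active cells were quantified by ATP-dependent luminescence (CellTiter-Glo, 15 min at room temperature) following 48 h treatment. Cells had been plated at 500-1,000 per well and settled for 5 h beforehand.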

[16] = qHTS of pediatric cancer cell lines to identify multiple opportunities for drug repurposing: Primary screen for BT-37 cells (AID 1347094); details: BT-37 viability, CellTiter-Glo luminescence, 48 h; series mostly up to 57.3 µM
Method in brief: as §2

[17] = qHTS of pediatric cancer cell lines to identify multiple opportunities for drug repurposing: Primary screen for NB-EBc1 cells (AID 1347095); details: NB-EBc1 neuroblastoma viability, CellTiter-Glo luminescence, 48 h; series mostly up to 46 µM
Method in brief: as §2

[18] = qHTS of pediatric cancer cell lines to identify multiple opportunities for drug repurposing: Primary screen for U-2 OS cells (AID 1347096); details: U-2 OS viability, CellTiter-Glo luminescence, 48 h; series mostly up to 46 µM; also: nearly all actives have a fitted effect of over 50% in size
Method in brief: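 Cells (500-1,000/well) in growth media were settled 5 h at 37 degrees C, then given compounds for 48 h. Viability was read as CellTiter-Glo luminescence. Primary runs used MIPE at 11 points (0.78 nM-46 µM) and NPC at 8 points (0.59 nM-46 µM); follow-ups used 11 points.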

Nc1ccccc1N
max response [1]: 1.96%
outcome [2]: inactive
Potency [3]: inactive
Potency [4]: inactive
outcome [5]: inactive
Potency [6]: 15.4 µM (active)
Potency [7]: 30.6 µM (active)
Potency [8]: 30.6 µM (active)

Cc1ccc(N)cc1O
outcome [9]: inactive
max response [1]: -11.4%
Potency [10]: 31.6 µM (active)
max response [11]: 3.99%
outcome [2]: inactive
Potency [3]: inactive
Potency [4]: 31.6 µM (active)
outcome [5]: inactive
Potency [6]: 30.6 µM (active)
Potency [12]: 31.4 µM (active)

c1ccc(-c2csc(N3CCOCC3)n2)cc1
Potency [3]: inactive

Cn1cc(-c2ccc3nnc(Sc4ccc5nn(C)cc5c4)n3n2)cn1
Potency [3]: inactive

CNC(=O)c1ccccc1Nc1nc(Nc2ccc3c(c2OC)CCC[C@@H](N2CCN(CCO)CC2)C3)ncc1Cl
Potency [3]: 10.3 µM (active)

CC(C)=CCC/C(C)=C/CC/C(C)=C/COC1OC(COC2OCC(OC3OCC(O)C(O)C3O)C(O)C2O)C(O)C(OC2OC(C)C(OC3OC(C)C(OC4OCC(OC5OC(C)C(O)C(O)C5O)C(O)C4O)C(O)C3O)C(O)C2O)C1O (centres undefined)
activity change, negative = cytotoxicity [3]: 7.18% [at 9.29 µM]

CN(C)c1nc(NC2CCC(NCCc3ccc(Br)cc3OC(F)(F)F)CC2)nc2ccccc12 (centres undefined)
Potency [3]: 4.61 µM (active)

CCC(O)C(C)C1CCC(C(C)C(=O)O)O1 (centres undefined)
Potency [3]: inactive

CCOc1cc(C(=O)N2CCC(N3CCN(C)CC3)CC2)ccc1Nc1ncc2c(n1)N(C1CCCC1)c1ccccc1C(=O)N2C
Potency [3]: 13 µM (active)

C[C@H]1C(=O)N2c3ccccc3[C@@]3(O)C[C@@H]4C(=O)N[C@](C)(c5nc6ccccc6c(=O)n54)N1[C@@H]23
Potency [3]: inactive

CC(C)/C=C1\NC(=O)C(C(C)C)n2c1nc1c(c2=O)C=CC=CO1 (centres undefined)
Potency [3]: inactive

COC1CC(O[C@H]2CC[C@@]3(C)C(=CC[C@]4(O)C3[C@H](OC(C)=O)[C@@H](OC(=O)c3ccccc3)[C@]3(C)[C@@H](C(C)=O)CC[C@@]34O)C2)OC(C)C1OC1CC(OC)C(OC2CC(OC)C(OC3OC(C)C(OC4OC(CO)C(O)C(O)C4O)C(OC)C3O)C(C)O2)C(C)O1 (some centres undefined)
activity change, negative = cytotoxicity [3]: 1.94% [at 9.29 µM]

Cc1cnc(Nc2ccc(F)cc2Cl)nc1-c1c[nH]c(C(=O)NC(CO)c2cccc(Cl)c2)c1 (centres undefined)
Potency [3]: 3.66 µM (active)

CC1(C)CCC[C@@]2(C)C1[C@H](OC(=O)/C=C/C=C/C(=O)O)C=C1COC(=O)[C@@]12O (some centres undefined)
Potency [3]: inactive

C=C[C@@](C)(O)CC/C=C(\C)C(=O)O[C@@H]1[C@@H]2O[C@]2(C)[C@H]2[C@H](O[C@@H]3O[C@H](CO)[C@@H](O)[C@H](O)[C@H]3O)OC=C[C@@]12O
Potency [3]: inactive

C=CC(=O)Nc1cc(Nc2ncc(Cl)c(-c3c[nH]c4ccccc34)n2)c(OC)cc1N(C)CCN(C)C
Potency [3]: 5.17 µM (active)

CCC(C(=O)O)c1ccc(N2Cc3ccccc3C2=O)cc1 (centres undefined)
Potency [4]: inactive
outcome [13]: inactive
outcome [14]: inactive
outcome [5]: inactive
Potency [6]: inactive
outcome [15]: inactive
outcome [16]: inactive
outcome [17]: inactive
outcome [18]: inactive
Potency [7]: inactive
Potency [12]: inactive
Potency [8]: inactive

C#CCN(Cc1cc2c(=O)[nH]c(C)nc2cc1Br)c1ccc(C(=O)NCc2cccnc2)cc1
Potency [3]: 0.259 µM (active)

O=C(O)c1c(O)c(-c2ccccc2)nc2ccccc12
Potency [4]: inactive
outcome [13]: inactive
outcome [14]: inactive
outcome [5]: inactive
Potency [6]: inactive
outcome [16]: inactive
outcome [18]: inactive
Potency [7]: inactive
Potency [12]: inactive
Potency [8]: inactive

COCCN1CCN(Cc2ccc(-c3n[nH]c4c3C(=O)c3c(NC(=O)NN5CCOCC5)cccc3-4)cc2)CC1
Potency [3]: 2.59 µM (active)

C=C(C)C1Cc2cc(C(=O)OC3OC(CO)C(O)C(O)C3O)ccc2O1 (centres undefined)
Potency [3]: inactive

CCOCCOC(=O)/C=C/c1ccc(OC)cc1
Potency [4]: inactive
outcome [13]: inactive
outcome [14]: inactive
outcome [5]: inactive
Potency [6]: inactive
outcome [15]: inactive
outcome [16]: inactive
outcome [17]: inactive
outcome [18]: inactive
Potency [7]: inactive
Potency [12]: inactive
Potency [8]: inactive
